Calls of active or inactive are those of the source.

Test [1] deals with Plasmodium falciparum Sir2 (PF13_0152, Sir2A). Kind of test: Plasmodium falciparum Sir2A binding compounds – biochemical, small-molecule microarray, 635 nm fluorescence, primary screen (AID 1098).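 Also: score merges spot fluorescence intensity with its signal-to-noise ratio.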 To be noted: fluorescence 635 nm, higher = more signal.
The nature of test [2]: probe aDKK1 binding to arrayed compounds – biochemical, biotinylated probe, 635/667 nm fluorescence, primary screen (AID 1099).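 Also: score merges 667nm spot fluorescence with signal to noise across triplicate slides; reference of the scale not given here.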 Conditions: small-molecule microarray, higher = more signal.
The nature of test [3]: probe aCHRDL2 binding to arrayed compounds – biochemical, biotinylated probe, 635/667 nm fluorescence, primary screen (AID 1100). Conditions: small-molecule microarray, higher = more signal.
Test [4] is described as follows: change in splice reporter luminescence, either direction, cell-based, HEK293, spliceosome inhibition project, primary screen (AID 1101).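 Also: HEK293 cells carrying a splicing-competent luciferase reporter gene; test concentration not given here.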 Conditions: HEK293 splicing luciferase reporter, 24 h, higher = more signal, called active from +8 up or from −8 down. Background: Reporter assays use an easily measured gene product as a stand-in for the process of interest.
Test [5] addresses Fibroblast growth factor 10 (Homo sapiens) (UniProt O15520). The test can be described thus: compounds binding fibroblast growth factor 10 – biochemical, small-molecule microarray, 635 nm fluorescence, primary screen (AID 1102). To be noted: FGF10 binding, fluorescence 635 nm, higher = more signal.
Test [6] relates to glycogen synthase kinase-3 (GSK3A per assay name; protocol says GSK3B). Kind of test: compounds binding glycogen synthase kinase-3 – biochemical, small-molecule microarray, 635 nm fluorescence, GSK3A, primary screen (AID 1103). Also: the record names both GSK3A and GSK3B. To be noted: fluorescence 635 nm, higher = more signal.
Test [7] has as its target Epidermal growth factor receptor (Homo sapiens) (UniProt P00533). The test can be described thus: compounds binding epidermal growth factor receptor – biochemical, small-molecule microarray, 635 nm fluorescence, primary screen (AID 1104).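 Also: score merges 667 nm emission intensity with spot signal to noise over triplicate slides.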 Conditions: EGFR binding, higher = more signal.
Test [8] addresses Follistatin-related protein 3 (Homo sapiens) (UniProt O95633). Kind of test: compounds binding follistatin-related protein 3 – biochemical, small-molecule microarray, 635 nm fluorescence, primary screen (AID 1105).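 Also: score merges emission near 667 nm and signal to noise per printed spot across three slides.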 To be noted: FSTL3 binding, higher = more signal.
For test [9], the target named is Dickkopf-related protein 1 (Homo sapiens) (UniProt O94907). Kind of test: small molecules binding DKK1 protein – biochemical, small-molecule microarray, 635 nm fluorescence scan, primary screen (AID 1106).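 Also: score merges emission near 667 nm with signal to noise over three replicate slides.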 To be noted: higher = more signal.
Sequence of Dickkopf-related protein 1 (Homo sapiens) (O94907 whole entry, looked up): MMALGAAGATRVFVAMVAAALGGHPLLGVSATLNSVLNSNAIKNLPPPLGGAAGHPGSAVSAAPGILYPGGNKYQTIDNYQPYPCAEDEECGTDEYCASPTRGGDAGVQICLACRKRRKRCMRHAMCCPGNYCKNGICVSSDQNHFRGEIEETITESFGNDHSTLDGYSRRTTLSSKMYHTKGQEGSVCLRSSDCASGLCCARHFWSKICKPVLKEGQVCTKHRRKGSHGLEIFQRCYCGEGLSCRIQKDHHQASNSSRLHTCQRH
The subject of test [10] is Inhibin beta A chain (activin A). The test can be described thus: small molecules binding activin A – biochemical, small-molecule microarray, 635 nm fluorescence scan, primary screen (AID 1107).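 Also: mouse activin A protein probed at 4.33 µg/mL on printed slides; score merges bound-protein fluorescence near 667 nm with spot signal-to-noise.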 To be noted: INHBA, higher = more signal.

Sequence of Fibroblast growth factor 10 (Homo sapiens) (O15520 whole entry, looked up): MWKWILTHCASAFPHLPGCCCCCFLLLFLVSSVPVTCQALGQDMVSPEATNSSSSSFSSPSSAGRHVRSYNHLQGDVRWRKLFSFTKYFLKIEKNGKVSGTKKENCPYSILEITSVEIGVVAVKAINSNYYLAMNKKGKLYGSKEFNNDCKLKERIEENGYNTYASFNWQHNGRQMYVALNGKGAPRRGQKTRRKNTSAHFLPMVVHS
Sequence of Follistatin-related protein 3 (Homo sapiens) (O95633 whole entry, looked up): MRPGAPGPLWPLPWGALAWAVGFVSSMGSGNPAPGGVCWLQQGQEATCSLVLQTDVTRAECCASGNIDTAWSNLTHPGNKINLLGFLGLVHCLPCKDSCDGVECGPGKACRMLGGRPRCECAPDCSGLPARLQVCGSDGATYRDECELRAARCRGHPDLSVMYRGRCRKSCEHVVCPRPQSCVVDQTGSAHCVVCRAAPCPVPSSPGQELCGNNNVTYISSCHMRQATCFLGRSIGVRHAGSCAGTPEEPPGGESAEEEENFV
Sequence of Epidermal growth factor receptor (Homo sapiens) (P00533 whole entry, looked up): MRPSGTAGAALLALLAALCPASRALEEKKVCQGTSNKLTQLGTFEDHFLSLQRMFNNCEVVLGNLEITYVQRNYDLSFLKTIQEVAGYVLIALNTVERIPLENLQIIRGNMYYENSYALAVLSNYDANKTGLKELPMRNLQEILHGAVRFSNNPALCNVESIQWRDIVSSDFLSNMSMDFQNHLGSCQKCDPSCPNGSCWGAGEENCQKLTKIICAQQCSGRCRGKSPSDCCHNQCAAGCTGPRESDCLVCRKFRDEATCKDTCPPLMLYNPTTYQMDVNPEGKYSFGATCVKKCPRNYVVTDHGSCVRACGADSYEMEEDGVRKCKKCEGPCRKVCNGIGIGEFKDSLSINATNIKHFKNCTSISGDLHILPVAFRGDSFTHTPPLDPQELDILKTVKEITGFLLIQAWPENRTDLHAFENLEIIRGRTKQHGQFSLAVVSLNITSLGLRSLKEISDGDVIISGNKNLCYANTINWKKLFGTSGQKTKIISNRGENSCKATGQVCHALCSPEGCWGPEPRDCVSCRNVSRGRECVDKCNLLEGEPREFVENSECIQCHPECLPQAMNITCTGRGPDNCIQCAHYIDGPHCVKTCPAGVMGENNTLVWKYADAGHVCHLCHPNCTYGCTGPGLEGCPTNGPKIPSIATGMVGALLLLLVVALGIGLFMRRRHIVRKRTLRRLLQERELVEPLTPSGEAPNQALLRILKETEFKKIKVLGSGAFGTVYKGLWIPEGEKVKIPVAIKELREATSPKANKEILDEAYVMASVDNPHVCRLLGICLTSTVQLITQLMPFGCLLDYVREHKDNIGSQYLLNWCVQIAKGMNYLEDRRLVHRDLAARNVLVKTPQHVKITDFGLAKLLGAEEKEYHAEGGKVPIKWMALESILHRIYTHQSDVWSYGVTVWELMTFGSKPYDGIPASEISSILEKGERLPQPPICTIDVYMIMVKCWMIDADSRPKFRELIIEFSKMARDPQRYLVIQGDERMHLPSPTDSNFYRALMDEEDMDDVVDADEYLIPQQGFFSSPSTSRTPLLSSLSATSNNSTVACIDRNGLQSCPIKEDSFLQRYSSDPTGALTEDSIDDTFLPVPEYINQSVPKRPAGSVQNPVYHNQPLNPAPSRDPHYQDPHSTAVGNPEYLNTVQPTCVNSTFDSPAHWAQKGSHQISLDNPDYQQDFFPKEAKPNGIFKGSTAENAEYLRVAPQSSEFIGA

As for `COc1ccc(OC[C@@H]2CC3[C@@H](c4ccc(Br)cc4)[C@H](C)CC[C@H]3C(=O)O2)cc1` (stereo not given in full), the composite z-score in test [1] was 0.353; in test [2], -0.436; in [3] it was -0.727; in [5], 0.638; in test [6] it was -0.274; in test [7] it was 0.885. The composite z-score in [8] turned out to be 0.354; in test [9] it was 0.827; in test [10] it was 0.483. The z-score in [4] is -0.823 (inactive).
As for `CC(CCN1CCCCc2nc(C)c(C)cc21)=NO[C@@H](C)c1cc(-c2c(C)cc(C)cc2C)no1`, the composite z-score in [1] was 1.41; in test [2], -0.422; in [3] it was 0.27; in test [5], -0.488; in test [6], -1.05; in [7], -1.51. The composite z-score was -1.35 in [8], -0.0396 in test [9] and 0.823 in test [10]. For the same molecule, the z-score in test [4] is 0.673 (inactive).
Consider `OC[C@H]1O[C@H](C#Cc2ccccc2)C=C[C@@H]1O`, for which the composite z-score was 0.721 in [1]; -0.301 in [2]; -0.385 in test [3]; 0.194 in [5]; 0.356 in [6]; 0.506 in [7]. Besides, the composite z-score in [8] worked out at 0.546; in [9] it was 0.546; in test [10] it was 0.408. Moreover, in [4], the z-score is 0.072 (inactive).
On to `COC(=O)CC=C[C@@H](C)[C@@H](C=NOC[C@@H](O)[C@H]1O[C@@H]2OC(C)(C)O[C@@H]2[C@H]1O)OC`, for which the composite z-score in [1] was 0.42; in test [2], -0.0276; in test [3], -0.673; in test [5], 0.247; in test [6], 0.589; in test [7], 0.496. The composite z-score in test [8] is 0.115; in [9], 0.56; in test [10], -0.16. For the same molecule, the z-score in test [4] is -0.123 (inactive).
On to `CON=C(C)CCN1CCCc2nc(C)c(C)cc21`, for which the composite z-score in test [1] was 0.858; in [2] it was -0.117; in [3], -0.429; in [5], 0.423; in test [6] it was 0.897; in test [7], 0.695. The composite z-score in [8] is 0.68; in [9], 0.847; in [10], 0.912. The z-score in test [4] is 0.205 (inactive).
Regarding `COC(=O)[C@H](C)NC(=O)CCC1CC(OC(=O)NCc2cccc3ccccc23)CC2(CCCC(COC(=O)NCCOc3ccccc3)O2)O1` (stereo not given in full), the composite z-score in [1] was 1.1; in test [2], -0.357; in test [3], -0.413; in [5] it was 0.411; in [6], 0.526; in test [7] it was 0.148. In addition, the values for the composite z-score in test [8], in [9] and in [10] were 0.319, -0.303 and -0.143, respectively. Moreover, the z-score in test [4] is -0.834 (inactive).
With `CCOC(=O)[C@H](Cc1ccccc1)NC(=O)CCC1CC(OC(=O)NCc2cccc3ccccc23)CC2(CCCC(COC(=O)NCCc3ccccc3OC)O2)O1` (stereo not given in full), the composite z-score in test [1] was 0.405; in test [2] it was -0.0537; in test [3], -0.409; in test [5], 0.791; in [6], 0.583; in test [7], 0.454. Moreover, the figures for the composite z-score in test [8], in test [9] and in [10] were 1.07, 0.331 and -0.251, respectively. Besides, the z-score in test [4] is 0.223 (inactive).
`CCOC(=O)[C@H](Cc1ccccc1)NC(=O)CCC1CC(OC(=O)NCCc2ccc(F)cc2)CC2(CCCC(COC(=O)NCCC(C)C)O2)O1` (stereo not given in full): the composite z-score in test [1] was 1.16; in test [2], -0.226; in test [3] it was -0.415; in test [5], 0.52; in test [6], 1.01; in test [7], 0.396. Moreover, the composite z-score came to 1.18 in test [8], 0.648 in test [9] and 0.0186 in test [10]. In test [4], the z-score is -0.0793 (inactive).
Turning to `CCOC(=O)CCN1C(=O)[C@H]2[C@H]3[C@H](O)[C@H](O)CC(=NOCC(C)C)[C@@H]3CC[C@H]2C1=O`, the composite z-score in [1] was 0.816; in [2], -0.823; in [3], -1.74; in test [5], -0.0809; in test [6] it was 1.06; in test [7] it was 0.406. The composite z-score in test [8] amounted to 1.04; in [9] it was 1.78; in test [10] it was 1.28. Besides, in test [4], the z-score was 0.66 (inactive).
As to `CC(C)[C@@H](OCc1ccccc1)[C@H](C)C=NOC[C@@H](O)[C@H]1O[C@@H]2OC(C)(C)O[C@@H]2[C@H]1O`, the composite z-score in test [1] was 0.635; in [2], -0.0784; in test [3], -0.609; in test [5] it was 0.355; in [6], 0.151; in test [7] it was 0.677. In addition, the composite z-score was 0.628 in [8], 0.254 in test [9] and -0.519 in [10]. The z-score in [4] is -0.262 (inactive).
Turning to `CCOC(=O)[C@H](CC(C)C)NC(=O)CCC1CC(OC(=O)NCc2ccc3c(c2)OCO3)CC2(CCCC(COC(=O)NCCc3ccccc3OC)O2)O1` (stereo not given in full), the composite z-score in [1] was 0.608; in test [2], -0.0877; in test [3], -0.497; in [5], 0.533; in test [6], 1.27; in [7] it was 0.461. Further, the composite z-score in [8] was 1.01; in test [9], 0.434; in [10] it was -0.344. The z-score in [4] was 0.0955 (inactive).
Consider `CC(C)=CCCC(C)=CCON=C1C[C@@H](O)[C@@H](O)[C@@H]2[C@@H]3C(=O)N(c4cccc(Oc5ccccc5)c4)C(=O)[C@@H]3CC[C@H]12`, for which the composite z-score in [1] is 0.0643; in test [2] it was -0.183; in test [3], -0.2; in [5], 0.411; in test [6] it was 0.286; in test [7], 0.348. For the same molecule, the figures for the composite z-score in [8], in test [9] and in test [10] were 0.751, 0.419 and 0.657, respectively. In addition, in test [4], the z-score was 0.467 (inactive).
`Cc1cc(C)c(-c2cc([C@H](C)ON=C[C@@H](C)[C@H](OCc3ccccc3)C(C)C)on2)c(C)c1`: the composite z-score in test [1] is -0.761; in test [2], -0.143; in [3], -0.0987; in test [5], 0.149; in test [6], -1.17; in test [7], -0.101. For the same molecule, the composite z-score in test [8] is -0.0283; in [9], -0.034; in test [10] it was 0.874. In addition, the z-score in test [4] is -0.34 (inactive).
